Screening data as filed in PubChem BioAssay.
DAX1 inh-1: DAX1 (NR0B1) inhibitors on StAR promoter, primary screen, cell-based, luminescence, SF-1 (NR5A1), full-length DAX-1. AID 652010, 2013. 370,000 tested, 1.1% active. HEK293T StAR-luciferase reporter, SF-1/DAX-1 repression relief. inhibition, % at 6.8 µM;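 active = inhibition above the mean over all tested compounds plus 3 SD, cut at about 3.6% in these data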;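 also: 0% = DAX-1 cells with DMSO and 100% = cells lacking DAX-1 with DMSO; higher inhibition means more luminescence from relief of DAX-1 repression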
ssDAF12 agonist: S. stercoralis DAF-12 nuclear receptor activators, primary screen, cell-based, luminescence, HEK293, GRIP1 co-expression, lit1-tk-luc | HEK293 ssDAF-12/GRIP1 lit1-tk-luc reporter; % of 3 µM dafachronic acid response | Nuclear hormone receptor DAF-12 (Strongyloides stercoralis) | 370,000 tested, 1% active | activation, % at 6.8 µM | AID 652126, 2013;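 active = activation above the mean over all tested compounds plus 3 SD, cut at about 0.9% in these data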;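 also: 0% = DMSO-only wells and 100% = 3 µM delta7-dafachronic acid wells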
DAX1 inh-2: DAX1 (NR0B1) inhibitors, primary screen, cell-based, HEK293, Gal4-DAX1, luciferase luminescence; Nuclear receptor subfamily 0 group B member 1 (Homo sapiens), P51843; HEK293 Gal4-DAX1 luciferase reporter; inhibition, % at 6.75 µM; 340,000 tested, 0.99% active;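 active = inhibition above the mean over all tested compounds plus 3 SD, cut at about 4.2% in these data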;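 also: 0% = DAX1-transfected cells with DMSO and 100% = empty-vector control cells with DMSO; inhibition shows as a rise in luminescence from relieved DAX1 repression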
Target sequence (P51843 207-470 limits assumed): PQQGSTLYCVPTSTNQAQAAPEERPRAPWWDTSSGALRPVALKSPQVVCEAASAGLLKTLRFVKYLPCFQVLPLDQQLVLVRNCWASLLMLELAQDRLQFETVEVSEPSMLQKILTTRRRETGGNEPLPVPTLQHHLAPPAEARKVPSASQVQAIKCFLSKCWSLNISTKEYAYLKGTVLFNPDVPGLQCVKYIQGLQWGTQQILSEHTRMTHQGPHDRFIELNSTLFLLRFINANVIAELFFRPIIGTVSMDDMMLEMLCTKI
SMARCA2 act: SMARCA2 (BRM) function activators, primary screen, cell-based, luminescence, high throughput | MG213 cells, MMTV-luciferase reporter, dexamethasone, overnight | activation, % at 9.1 µM | 370,000 tested, 1% active; in the data active = activation above about 7.8%;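 also: 0% = vehicle wells and 100% = reference activator wells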
hcDAF-12 act: H. contortus DAF-12 nuclear receptor activators, primary screen, cell-based, luminescence, HEK293, lit1-tk-luc reporter; HEK293 hcDAF-12 lit1-tk-luc reporter; 0% DMSO, 100% Δ7-dafachronic acid; activation, % at 6.8 µM; 370,000 tested, 1.4% active;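 active = activation above the mean of all tested compounds plus 3 SD, cut at about 5.5% in these data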;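 also: 100% = response to 3 µM Δ7-dafachronic acid high control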
hgDAF-12 ag: H. glycines DAF-12 receptor agonists, primary screen, cell-based, luminescence, HEK293, GAL4 fusion, UAS-luciferase; Nuclear hormone receptor DAF-12 (Heterodera glycines), GAL4 fusion; HEK293 GAL4-hgDAF12 UAS-luciferase reporter, agonist luminescence; normalized to butyrate control; activation, % at 6.8 µM; 370,000 tested, 1.8% active; AID 687014, 2013;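 active = activation above a cutoff set at the mean of all screened compounds plus 3 SD, cut at about 10% in these data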;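 also: 0% = DMSO wells and 100% = sodium butyrate wells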
Starred values were filed as active, the others as inactive; . = not tested or not shown. Shown are actives, neighbours in structure and some others; about 4.8% of the full set was active somewhere.

SMILES	DAX1 inh-1	ssDAF12 agonist	DAX1 inh-2	SMARCA2 act	hcDAF-12 act	hgDAF-12 ag
Cc1c(Cl)cccc1NC(=O)c1cc(C2CC2)on1	1	0	1	1	0	9
C#CCN1CC(N2CCN(CCO)CC2)CS1(=O)=O (stereo not given)	-1	-1	.	-1	-2	-2
O=C(C[n+]1ccc(C(=O)N/N=C/c2ccc(O)cc2)cc1)c1ccccc1	0	-1	0	0	-2	-1
O=C(NCCc1c[nH]c2ccccc12)c1cccnc1	1	1.9*	4	-3	3	2
COc1cccc(/C=N/n2c(=O)[nH]c3ccccc32)c1OC	1	-1	4.9*	5	0	2
O=C(NC(=S)NNC(=O)[C@H]1C[C@@H]1c1ccccc1)c1cccc(F)c1	1	1.4*	-1	-2	1	0
CCCCN(C)S(=O)(=O)c1ccc2[nH]c(=O)oc2c1	0	-1	.	1	-2	0
CC(=O)NCc1ccc(OCCCN2CCC(C(O)(c3ccccc3)c3ccccc3)CC2)cc1	2	-1	.	-4	-1	0
C[C@H](O)[C@@H]1C(=O)N2CCc3c([nH]c4c(-c5ccccc5)cccc34)[C@@H]2C[C@@H]1N(C)CC1CCCCC1	0	-1	.	-1	-1	-2
CCN(CC)c1ccc(C(=S)NC2CCCCC2)cc1	-1	-1	-1	2	-2	2
CCOc1cc(CNc2ccc3c(c2)CCC3)ccc1O	-1	1.2*	1	0	4	3
Cc1oc2c(C)c3oc(=O)c(CCC(=O)N4C[C@H]5C[C@@H](C4)c4cccc(=O)n4C5)c(C)c3cc2c1C	1	-1	4.9*	3	-4	-5
Cc1ccnc(NC(=O)Nc2ccc3c(c2)N(C)C(=O)CS3)c1	2	-1	-1	-2	0	10*
NC(=O)CSc1nnc(-c2ccc3c(c2)OCO3)o1	3	2.8*	.	3	3	13*
O=C(Nc1ccc(Cl)cc1Cl)c1cc2ccccc2o1	2	2.2*	2	4	5	7
Cc1ccc(-c2nn(-c3ccccc3)cc2/C=C2\SC(=S)N(CC(=O)O)C2=O)cc1	0	1.6*	0	-3	-1	-2
CCCCNC(=O)C[C@H]1C[C@@]2(C(=O)OC)C(=C[C@H](C(C)C)O[C@@H]2C2CC2)N(Cc2cccc3ccccc23)C1=O	-1	-1	.	-2	-3	0
C#CCOCCOCCOCCNc1nc(N2CCN(C(=O)Cn3cc(CCCN=C(N)N)nn3)CC2)nc(N2CCN(C(=O)[C@H](Cc3ccc(O)cc3)n3cc(CCO)nn3)CC2)n1	.	-1	.	.	-2	4
O=C(Nc1ccc(-c2nc3ccc(NC(=O)c4cccs4)cc3[nH]2)cc1)c1cccs1	1	-2	-2	9.1*	-5	-11
COc1ccc(/C=N/N2CCOCC2)cc1COc1ccc(Cl)cc1	0	0	0	7.9*	0	5
Nc1nc(N)nc(COc2ccccc2)n1	1	0	4.7*	1	2	11*
Cc1ccc(-c2cnco2)cc1	0	-2	6.3*	-2	2	-2
Cc1ccc(S(=O)(=O)Nc2ccc(N3CCN(C)CC3)nc2)cc1	0	-1	0	2	0	1
NNc1nc(-c2ccccc2Cl)nc2ccccc12	0	-1	1	-2	1	-1
CC(C)CN1C(=O)[C@@]2(CC(=O)N(C)C2c2ccccc2)c2cc(-n3cc(C(C)(C)O)nn3)ccc21 (stereo not given in full)	1	0	.	-2	-1	-2
SMILES	DAX1 inh-1	ssDAF12 agonist	DAX1 inh-2	SMARCA2 act	hcDAF-12 act	hgDAF-12 ag
CC(C)=CC(=O)OCc1cc([N+](=O)[O-])cc2c1OCOC2	3.8*	1.0*	1	4	1	11*
COC(=O)C[C@@H]1C[C@H]2c3cc(NC(=O)Nc4ccccc4F)ccc3O[C@H]2[C@@H](CO)O1	0	0	.	0	-2	2
CC1(C)CC(=O)C=C(Nc2ccccc2NC(=O)c2cc(F)ccc2F)C1	-2	-1	.	-4	0	-1
CC1CCCC=CC2CC(OC(=O)CN(C)C)CC2C(O)C=CC(=O)O1 (stereo not given)	4.5*	-2	-2	-9	-2	-8
CCCCCNC(=O)C(C1CC1)n1c(=O)c(-c2cc3ccccc3[nH]2)nc2ccccc21 (stereo not given)	0	0	.	-3	2	3
COCCn1c(=NC(=O)c2ccc(S(=O)(=O)N3CCCc4ccccc43)cc2)sc2cc(S(C)(=O)=O)ccc21	0	-1	4.7*	1	0	2
Cn1c(/C(C#N)=C(\O)c2ccc(Br)s2)nc2ccccc21	0	1.0*	0	2	5	3
CC(=O)c1ccc(OCc2cc(C(=O)NC3CCCCC3)no2)cc1	3.6*	0	1	2	1	7
O=C(Nc1cccnc1)Nc1cccc([N+](=O)[O-])c1	0	-1	1	-1	6.5*	2
COc1ccc(CN(CC#Cc2ccc(C)cc2)C(N)=NC(=O)CCc2ccccc2)c(OC)c1	-2	-1	.	-5	1	0
Cc1ccc(-c2nc3cc(C)c(Br)c(C)n3c2Cc2ccsc2)cc1	3.7*	1.5*	.	-3	5	9
Cc1cc(O)cc(=O)n1-c1cccc(Br)c1	0	-1	.	-3	0	-3
CN(CCOc1ccc(Cl)cc1)CC(O)c1ccccc1 (stereo not given)	0	-1	4.3*	0	0	1
CCCC1CCC2(CCC(=O)N2CCSc2ccccc2)CC1 (stereo not given)	0	-1	.	1	3	0
CS(=O)(=O)c1ccc(C(=O)NC2CCCCC2)cc1	0	-1	-1	-2	2	1
c1csc(-c2nc(N3CCCCC3)no2)c1	1	0	5.0*	5	3	6
CC(=O)Nc1ccc(C(=O)OCc2ccc(F)cc2)cc1	-1	-2	-1	-1	-1	2
O=C(c1ccc([N+](=O)[O-])cc1)N1CCCC1	-1	-1	0	-5	-1	1
